High-throughput results deposited in PubChem by several laboratories.
Y pestis TopoI – inhibitors of Yersinia pestis topoisomerase I | Y. pestis Topo-I cleavage product accumulation, plate reader | activity, % at 10 µM | hit rate 0.064% among 360,000; in the data active means activity above about 50%, passing the limit was not always enough
CCHF vOTU inh – blocks the CCHF virus ovarian tumor domain protease. CCHFV vOTU protease, Pep-AMC fluorescence. inhibition, % at 11.5 µM. hit rate 0.55% among 370,000; in the data active means inhibition above about 30%; further: 0% = vehicle wells with enzyme and 100% = no enzyme wells
PrP 5UTR inh – suppresses PrP 5' UTR mRNA reporter expression; cell-based PrP 5' UTR mRNA reporter, plate reader; inhibition, % (concentration not given with the values); hit rate 0.35% among 340,000; AID 488862; in the data active means inhibition above about 52%; further: 0 = median of the neutral control wells
BJeLR viability – BJeLR cell viability loss | BJeLR (HRASV12) viability, CellTiter-Glo ATP luminescence, 48 h | inhibition, % (test concentration not listed) | hit rate 0.17% among 300,000; in the data active means inhibition above about 50%
PrPC surface inh – inhibitors of human cell surface prion protein PrPC | P04156 | TR-FRET read-out | inhibition, % at 13.8 µM | hit rate 0.43% among 370,000 | AID 720596; in the data active means inhibition above about 24%; further: 0% = median of the test wells and 100% = reference compound wells
PfHsp40 yeast – compounds rescuing yeast from Plasmodium falciparum HSP40 toxicity; S. cerevisiae expressing PfHsp40, growth rescue, ATP luminescence; hit rate 0.68% among 340,000; growth rescue, % at 12.5 µM; in the data active means growth rescue above about 28%, passing the limit was not always enough;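 further: yeast W303a lacking pdr1 and pdr3 grown in galactose medium; growth measured after three days at 30 °C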
PrPC TRFRET cf – confirmation of inhibitors of cell surface human prion protein; cell surface PrPC level, TR-FRET; shares compounds with PrPC surface inh; inhibition, % at 13.8 µM; hit rate 65% among 1,500; in the data active means inhibition above about 25%
LD9 cytotox – counter-screen for PrPc inhibitors: cytotoxicity in LD9 cells. inhibition, % at 13.8 µM. hit rate 29% among 1,500. luminescence viability. shares compounds with PrPC surface inh; in the data active means inhibition above about 9.5%
The depositor's hits bear a star; . = no result shown. This is a sample that favours compounds with a hit; in the whole collection about 2% have one here.

SMILES	Y pestis TopoI	CCHF vOTU inh	PrP 5UTR inh	BJeLR viability	PrPC surface inh	PfHsp40 yeast	PrPC TRFRET cf	LD9 cytotox
O=C(O)CSc1ncnc2scc(-c3ccc(Br)cc3)c12	-3.8	-3.8	4.3	2.1	26.6*	0.9	23.8	-3.1
Clc1ccc(-c2nc3ccc(Br)cn3c2Cc2cccc(Cl)c2)cc1	.	19.3	.	.	29.7*	.	53.0*	-4.4
C=CCn1c(=NC(=O)c2cccs2)sc2cccc(OC)c21	0.3	-2.7	-7.9	-6.8	-3.8	-0.9	.	.
Cc1cccc(O)c1C	-2.2	-9.1	-12.5	.	-1.1	-0.4	.	.
c1ccn2cc(-c3ccc4c(c3)OCCO4)nc2c1	6.2	-42.5	39.7	16.8	-5.9	-2.8	.	.
Cn1c(NC(=O)c2ccccc2)nc(Cc2ccccc2)c1Cc1ccccc1	.	11.1	.	.	14.4	.	.	.
CCN(CC)S(=O)(=O)c1ccc2c(c1)nc(CCC(=O)OCC(=O)Nc1cc(Cl)cc(Cl)c1)n2C	15.2	0.0	-8.6	-1.4	27.6*	2.6	2.4	-1.1
Cc1cc(N2CCN(S(C)(=O)=O)C[C@@H]2C)ccc1N1CCN(Cc2ccccc2)[C@@H](C)C1	.	9.5	.	.	8.3	.	.	.
CC(=Nc1ccc(Cl)cc1N)c1c(O)cc(C)oc1=O	.	15.7	.	.	-1.2	.	.	.
CC(C)N1CCc2c(sc(NC(=O)c3ccc(S(=O)(=O)N4CCCCC4C)cc3)c2C(N)=O)C1 (stereo not given)	11.5	7.8	-1.7	14.3	43.2*	-0.2	-2.7	6.9
COC(=O)[C@]1(CNC(=O)NCCc2ccc(OC)c(OC)c2)CC(=O)N(C)[C@@H]1c1ccccc1	.	-3.4	.	.	1.5	.	.	.
CNc1ccc(/C=C(\CCC(=O)O)c2nc3ccccc3s2)cc1[N+](=O)[O-]	33.2	15.8	-20.0	7.3	-21.1	-1.6	.	.
CC(NC(=O)c1sc2ccccc2c1Cl)C1CCCO1 (stereo not given)	-13.1	-0.2	-55.6	2.8	38.4*	0.3	43.9*	-3.5
Cc1ccc(CN2CCCCC(NC(=O)c3ccc(COc4ccccc4)cc3)C2=O)cc1 (stereo not given)	.	3.7	.	.	25.4*	.	19.1	0.7
O=C(Nc1ccccc1)Nc1cc(OCC(F)(F)F)cc(OCC(F)(F)F)c1	-17.7	25.9	-11.6	23.5	38.0*	1.8	28.3*	14.3*
COC(=O)[C@]12C[C@H](CC(=O)NCc3cccc4ccccc34)C(=O)N(CCc3ccc(OC)c(OC)c3)C1=C[C@H](C(C)(C)C)O[C@@H]2C	.	22.3	.	.	7.0	.	.	.
CCOC(=O)[C@]12CCCCC/C=C\1N(CCc1ccc(Cl)cc1)C(=O)[C@H]2CC(=O)NCc1cccc2ccccc12	.	14.7	.	.	8.0	.	.	.
Cc1cccc(OCC(=O)Nc2ccccc2N2CCCC2)c1C	-6.8	-1.2	5.3	6.1	1.3	1.8	.	.
Cc1ccc(C(=O)N2CCN(c3ccccn3)CC2)cc1[N+](=O)[O-]	-2.3	-6.2	6.4	3.5	11.3	5.7	.	.
COC(=O)c1sccc1NC(=O)C1CC=CCC1C(=O)O (stereo not given)	-1.0	3.1	-13.1	-0.1	96.6*	0.1	91.6*	-0.7
CCCOC(=S)NC(=O)c1sc2ccccc2c1Cl	4.2	1.6	.	1.5	31.6*	0.0	38.3*	-2.7
Cc1cc(C)nc(NC(=O)c2ccc(COc3ccccc3Cl)cc2)c1	6.5	15.8	-25.2	-10.3	27.0*	2.6	23.7	-1.7
Cc1ccc[n+](CC(=O)c2ccc(-c3ccccc3)cc2)c1	7.5	1.9	-20.2	-1.5	-12.2	-0.9	.	.
CC(C)OC(=O)c1ccc(NCc2cc(O)ccc2O)cc1	-9.0	-2.4	-27.7	.	12.7	0.3	.	.
COc1cccc(CNC(=O)[C@H]2CCCN2C(=O)[C@H]2CCCN2C(=O)c2cccs2)c1	.	13.5	.	.	-3.9	.	.	.
SMILES	Y pestis TopoI	CCHF vOTU inh	PrP 5UTR inh	BJeLR viability	PrPC surface inh	PfHsp40 yeast	PrPC TRFRET cf	LD9 cytotox
OC[C@H]1O[C@@H](c2nc3ccc(-c4nc(-c5ccc(Br)cc5)no4)cc3[nH]2)C[C@@H]1O	23.4	4.6	.	.	29.1*	.	20.9	4.5
CC(=O)c1ccc(NC(=O)Nc2ccncc2)cc1	12.3	-1.7	-12.9	0.2	10.4	-0.1	.	.
Oc1c(Br)cc(Br)cc1Br	2.9	6.1	-8.1	.	7.7	-2.1	.	.
CCN(CC)C(=O)CSc1nc(-c2cccs2)cc(-c2cccs2)c1C#N	13.7	-9.4	-0.4	-4.2	-2.2	0.1	.	.
Cn1cc(Cl)c(-c2n[nH]c(=S)n2-c2ccccc2)n1	-2.7	-5.2	-19.5	2.3	28.7*	-2.3	45.0*	-3.4
COc1ccccc1-c1nnc(Nc2nc3c(OC)cccc3s2)o1	3.1	-1.4	37.5	36.3	42.4*	-0.2	68.6*	40.2*
CC1CCC2(CC1)C(Nc1cccc(Cl)c1)=NC(=S)N2CC#N (stereo not given)	1.5	6.4	-8.7	-8.9	36.5*	0.2	38.9*	-6.8
COC(=O)CSc1nc(C(C)C)nc2ccccc12	-8.8	-9.8	-5.3	-2.3	121.0*	-0.6	123.4*	-3.8
Cc1nn(Cc2ccc(Cl)c(Cl)c2)c(C)c1NC(=O)c1cc(-c2ccco2)on1	2.0	4.7	-16.9	-3.3	38.1*	12.8	30.8*	0.8
O=C(O)c1ccccc1SCc1csc(-c2ccccc2)n1	-4.0	5.5	-19.3	3.7	76.3*	-1.8	59.8*	-3.6
CCC(NC(=O)NCc1ccccc1)(C(F)(F)F)C(F)(F)F	-0.1	-6.7	6.9	-2.5	4.7	1.4	.	.
O=C1CCCCCCCN1Cc1ccccc1	1.7	-10.3	-9.9	-4.6	1.0	1.5	.	.
CCc1ccc(OC)c(S(=O)(=O)Nc2ccc(Cc3ccncc3)cc2)c1	10.2	4.9	-27.3	22.9	41.7*	0.8	30.0*	8.2
C[C@H]1[C@@H](OC(=O)Nc2ccccc2C(F)(F)F)CC[C@@]23CCCN2C(=O)CCC[C@@H]13	.	.	.	.	4.0	.	.	.
O=C(CCC(=O)c1cccs1)NC(c1ccccc1)c1ccccc1	-1.8	6.1	-3.6	0.3	32.6*	-0.7	-2.2	-1.7
NC(=O)c1ccc(-c2ccc(Br)cc2)o1	-0.2	-5.2	-8.8	6.3	52.6*	0.5	63.4*	-8.7
CC(=O)NC(=S)Nc1ccc(NC(=O)COc2ccc(Cl)cc2)cc1	-7.2	10.9	-17.0	-12.0	41.5*	0.8	11.5	-5.3
CCc1nonc1NC(=O)c1oc2cc(Br)ccc2c1C	4.9	-2.8	-6.2	5.2	28.5*	1.5	90.7*	-4.6
Cc1ccc(-n2nc3ccc(NC(=S)NC(=O)/C=C/c4ccco4)cc3n2)cc1	-3.0	-6.9	-33.6	0.5	65.1*	1.4	42.1*	-4.5
